Measured values from PubChem BioAssay (Tox21).
Values joined by “and” are separate entries in the source; they are usually repeats but may differ in a detail not shown here. Equal entries are not always repeated. Records with an inconclusive call do not appear. Some compounds were tested as several samples or in several runs, with calls that do not always agree. Active and inactive are the calls of the source. Unless noted, calls come from the whole dose curve.

Legend:
[1] = qHTS assay to identify small molecule agonists of the sonic hedgehog signaling (Shh) pathway (AID 1259368);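 note: NIH/3T3-derived 3T3Gli1-Luc cells carrying a stable Gli1-driven firefly luciferase reporter; series mostly up to about 92 µM; nearly all actives have a fitted effect of over 15% in size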
How it was run: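 Cells of a mouse NIH/3T3 clone stably expressing luciferase under the Gli1 transcriptional response element are exposed to test chemicals for 24 hr at 37 C. Pathway activation is detected as a rise in luminescence.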

[2] = qHTS assay to identify small molecule agonists of the androgen receptor (AR) signaling pathway in the presence of an antagonist - cell viability counter screen (AID 1259379; active = well fitted curve in the direction sought with a large enough effect in the repeat runs; an effect the other way counts as inactive or inconclusive; note: nearly all actives have a fitted effect of over 25% in size; note: potency is the fitted concentration of half-maximal effect)
How it was run: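 Cytotoxicity is assessed by CellTiter-Fluor in MDA-kb2 cells carrying an MMTV-driven luciferase reporter. Cells receive 3.0uM nilutamide plus compounds at 15 concentrations and incubate 16 hr at 37C without CO2 before fluorescence reading.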

[3] = qHTS assay to identify small molecule agonists of the estrogen receptor beta (ER-beta) signaling pathway - cell viability counter screen (AID 1259380; active = well fitted curve in the direction sought with a large enough effect in the repeat runs; an effect the other way counts as inactive or inconclusive; note: nearly all actives have a fitted effect of over 30% in size; note: potency is the fitted concentration of half-maximal effect)
How it was run: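 Cytotoxicity is measured in parallel with the reporter screen: after 16 hr compound exposure at 37C and a 2 hr LiveBLAzer step, CellTiter-Glo is added to the same ER-beta-UAS-bla HEK293T wells and luminescence read after 30 min.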

[4] = qHTS assay to identify small molecule antagonists of the estrogen receptor beta (ER-beta) signaling pathway - cell viability counter screen (AID 1259382; active = well fitted curve in the direction sought with a large enough effect in the repeat runs; an effect the other way counts as inactive or inconclusive; note: series mostly up to about 92 µM; nearly all actives have a fitted effect of over 55% in size)
How it was run: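 Cytotoxicity counter screen multiplexed with the beta-lactamase antagonist assay: GripTite HEK293T ER-beta-bla cells were treated 16 hr with test chemicals in the presence of 1nM 17-beta-estradiol, and viability was measured by CellTiter-Glo.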

[5] = biological target: Estrogen receptor (Homo sapiens) (UniProt P03372); experiment: qHTS assay to identify small molecule agonists of the estrogen receptor alpha (ER-alpha) signaling pathway in the presence of an antagonist (AID 1259383); note: nearly all actives have a fitted effect of over 15% in size; note: potency is the fitted concentration of half-maximal effect; for activation: top concentration of the series differs between compounds
How it was run: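 Agonist-mode confirmation in the presence of the ER antagonist ICI-182,780 at 10.0nM final. Breast-derived VM7Luc4E2 reporter cells were exposed to compounds for 22hr, and ERE-driven luciferase was quantified by luminescence.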

[6] = qHTS assay to identify small molecule agonists or antagonists of the thyroid stimulating hormone receptor (TSHR) signaling pathway - wild type cell line counter screen (AID 1259384)
How it was run: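 Wild-type Hek293 cells, 800/well, 18 h at 37C, then compound with Ro20-1724 for 30 min RT. cAMP by HTRF (cAMP-d2/anti-cAMP cryptate), 1 h RT, fluorescence read. 15 concentrations, triplicates.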

[7] = biological target: Estrogen receptor beta (Homo sapiens) (UniProt Q92731); experiment: qHTS assay to identify small molecule antagonists of the estrogen receptor beta (ER-beta) signaling pathway (AID 1259378; active = well fitted inhibition curve with a large enough effect in the signal ratio in the repeat runs, not every such curve was filed as active; the % refers to the signal ratio; note: potency is the fitted concentration of half-maximal effect)
How it was run: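 ER-beta-UAS-bla HEK293T cells in 2% charcoal-stripped FBS medium treated with compound plus 1nM final 17-beta-estradiol for 16 hr at 37C. Beta-lactamase reporter read by FRET substrate fluorescence after 2 hours at room temperature.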

[8] = biological target: Androgen receptor (Homo sapiens) (UniProt P10275); experiment: qHTS assay to identify small molecule agonists of the androgen receptor (AR) signaling pathway in the presence of an antagonist (AID 1259381); note: nearly all actives have a fitted effect of over 15% in size; note: potency is the fitted concentration of half-maximal effect
How it was run: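 Agonist-mode confirmation screen: human MDA-kb2 cells stably expressing luciferase under an MMTV promoter bearing AR and GR response elements, co-treated with 3.0uM nilutamide (final). Luminescence measured after 16hr compound incubation.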

[9] = qHTS assay to identify small molecule antagonists of the sonic hedgehog signaling (Shh) pathway (AID 1259369); note: nearly all actives have a fitted effect of over 45% in size; note: potency is the fitted concentration of half-maximal effect
How it was run: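 Cells are plated and held 4hr at 37 C, compounds (DMSO) are pinned in, conditioned medium is added to stimulate the pathway, and after 24hr luciferase reagent is added for 30min before luminescence is read.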

[10] = biological target: Estrogen receptor beta (Homo sapiens) (UniProt Q92731); experiment: qHTS assay to identify small molecule agonists of the estrogen receptor beta (ER-beta) signaling pathway (AID 1259377; active = well fitted activation curve with a large enough effect in the signal ratio in the repeat runs, not every such curve was filed as active; the % refers to the signal ratio)
How it was run: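 A UAS-controlled beta-lactamase reporter in ER-beta-UAS-bla HEK293T cells reports receptor activation. Compounds act for 16 hr at 37C in 2% charcoal-stripped serum, and a FRET substrate is read by fluorescence after 2 hours.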

Measured: Potency

Sequence of Estrogen receptor (Homo sapiens) (P03372 whole entry, looked up): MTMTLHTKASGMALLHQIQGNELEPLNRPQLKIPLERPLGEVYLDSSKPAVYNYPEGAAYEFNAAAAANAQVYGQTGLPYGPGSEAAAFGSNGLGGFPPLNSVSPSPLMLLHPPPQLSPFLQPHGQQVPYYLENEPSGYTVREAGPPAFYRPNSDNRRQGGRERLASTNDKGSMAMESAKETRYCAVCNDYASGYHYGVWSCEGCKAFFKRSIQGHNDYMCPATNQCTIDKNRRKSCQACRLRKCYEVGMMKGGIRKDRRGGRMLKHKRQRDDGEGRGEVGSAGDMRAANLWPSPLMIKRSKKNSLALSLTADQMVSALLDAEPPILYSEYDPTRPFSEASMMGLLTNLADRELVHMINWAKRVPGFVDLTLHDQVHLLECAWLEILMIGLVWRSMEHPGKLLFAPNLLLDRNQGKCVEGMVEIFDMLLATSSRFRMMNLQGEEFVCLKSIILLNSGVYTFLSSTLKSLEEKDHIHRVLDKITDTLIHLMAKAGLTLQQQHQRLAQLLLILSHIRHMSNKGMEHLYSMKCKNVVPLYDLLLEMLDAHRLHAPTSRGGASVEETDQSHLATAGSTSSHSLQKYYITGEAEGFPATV
Sequence of Androgen receptor (Homo sapiens) (P10275 whole entry, looked up): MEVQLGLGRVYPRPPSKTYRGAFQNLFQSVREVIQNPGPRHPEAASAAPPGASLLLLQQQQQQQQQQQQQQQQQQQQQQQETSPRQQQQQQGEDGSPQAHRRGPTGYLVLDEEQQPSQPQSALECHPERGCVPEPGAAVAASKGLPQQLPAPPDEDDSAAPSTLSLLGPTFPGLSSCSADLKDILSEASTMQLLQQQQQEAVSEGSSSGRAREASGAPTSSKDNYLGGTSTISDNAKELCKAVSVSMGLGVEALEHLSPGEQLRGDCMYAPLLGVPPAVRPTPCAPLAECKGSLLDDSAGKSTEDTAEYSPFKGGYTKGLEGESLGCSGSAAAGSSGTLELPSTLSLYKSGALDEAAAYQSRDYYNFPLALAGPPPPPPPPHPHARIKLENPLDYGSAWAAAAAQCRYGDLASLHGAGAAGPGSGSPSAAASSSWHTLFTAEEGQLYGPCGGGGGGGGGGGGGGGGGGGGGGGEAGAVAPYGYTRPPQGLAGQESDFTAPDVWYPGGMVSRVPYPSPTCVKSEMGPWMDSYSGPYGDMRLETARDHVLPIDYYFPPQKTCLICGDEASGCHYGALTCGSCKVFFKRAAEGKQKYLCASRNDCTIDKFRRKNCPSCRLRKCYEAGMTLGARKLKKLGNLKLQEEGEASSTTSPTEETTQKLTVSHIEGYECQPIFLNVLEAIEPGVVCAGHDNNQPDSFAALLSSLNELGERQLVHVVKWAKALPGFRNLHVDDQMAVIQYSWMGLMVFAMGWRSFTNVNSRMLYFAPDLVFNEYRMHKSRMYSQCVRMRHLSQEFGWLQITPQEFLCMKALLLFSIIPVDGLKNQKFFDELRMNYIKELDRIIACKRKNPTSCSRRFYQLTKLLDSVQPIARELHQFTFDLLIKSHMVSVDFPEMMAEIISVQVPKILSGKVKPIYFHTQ
Sequence of Estrogen receptor beta (Homo sapiens) (Q92731 whole entry, looked up): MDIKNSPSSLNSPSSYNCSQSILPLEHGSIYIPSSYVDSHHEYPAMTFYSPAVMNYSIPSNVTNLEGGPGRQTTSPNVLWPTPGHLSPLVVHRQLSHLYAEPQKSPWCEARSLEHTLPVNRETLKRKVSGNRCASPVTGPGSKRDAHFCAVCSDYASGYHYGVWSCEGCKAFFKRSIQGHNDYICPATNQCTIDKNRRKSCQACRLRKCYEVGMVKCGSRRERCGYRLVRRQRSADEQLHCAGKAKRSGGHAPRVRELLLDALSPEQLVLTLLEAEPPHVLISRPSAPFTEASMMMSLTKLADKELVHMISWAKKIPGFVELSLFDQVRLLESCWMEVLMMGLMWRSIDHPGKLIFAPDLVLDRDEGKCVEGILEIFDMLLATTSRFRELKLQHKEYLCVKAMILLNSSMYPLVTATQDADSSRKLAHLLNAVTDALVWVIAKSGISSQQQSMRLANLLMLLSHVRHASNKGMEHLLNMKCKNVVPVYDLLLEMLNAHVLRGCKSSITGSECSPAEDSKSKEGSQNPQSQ

c1ccc(-c2cccc(-c3ccccc3)c2)cc1
active: [3] 19.5 µM and 30.6 µM
inactive: [1] | [2] | [4] | [5] | [6]

Oc1c(Cl)c(Cl)c(Cl)c(Cl)c1Cl
inactive: [1] | [2] | [3] | [5] | [6]

CCOCN(C(=O)CCl)c1c(C)cccc1CC
active: [7] 21.7 µM | [3] 48.6 µM
inactive: [1] | [5] | [6]

Nc1ccc(Cl)cc1N
inactive: [2] | [6]
active: [3] 54.5 µM | [8] 4.86 µM

C[C@]12CCC(=O)C(O)=C1CC[C@@H]1[C@@H]2CC[C@]2(C)C(=O)CC[C@@H]12
inactive: [1] | [2] | [4] | [5]
active: [3] 24.3 µM

Brc1ccc(Oc2cc(Br)c(Br)cc2Br)c(Br)c1
inactive: [1] | [7] | [2] | [5]
active: [3] 30.6 µM

CC(C)Oc1cc(-n2nc(C(C)(C)C)oc2=O)c(Cl)cc1Cl
inactive: [1] | [2] | [3] | [8] | [5] | [6]

N[C@@H](Cc1ccc(N(CCCl)CCCl)cc1)C(=O)O
inactive: [1] | [7] | [2] | [3] | [6]

O=C(O)C(F)(F)C(F)(F)C(F)(F)C(F)(F)C(F)(F)C(F)(F)C(F)(F)F
inactive: [1] | [2] | [6]
active: [3] 30.6 µM and 24.3 µM

Cc1cccc(N)c1N
29.6 µM (active) and inactive: [9]
not listed: [1] | [5] | [8]
inactive: all other assays above

CCOC(=S)S
active: [3] 10.3 µM
inactive: [1] | [2] | [6]

CCCCC(CC)COC(=O)c1ccc(C(=O)OCC(CC)CCCC)c(C(=O)OCC(CC)CCCC)c1 (stereo not given)
inactive: [1] | [2] | [3] | [8] | [6]

O=C(CCl)c1ccccc1
inactive: [1] | [7] | [2] | [3] | [6]

NC(=S)Nc1ccccc1
inactive: [1] | [7] | [5] | [6]
24.7 µM (active) and inactive: [2]
44 µM (active) and inactive: [3]

CCOc1cc(C=O)ccc1O
inactive: [1] | [2] | [3] | [4] | [6]

CN(C)C(=O)Nc1ccc(Cl)cc1
inactive: [1] | [7] | [2] | [3] | [6]

COc1ccc(C(CN(C)C)C2(O)CCCCC2)cc1 (stereo not given)
inactive: [1] | [2] | [3] | [4] | [6]

Nc1c(Cl)cc([N+](=O)[O-])cc1Cl
inactive: [1] | [7] | [2] | [8] | [5]
active: [3] 61.5 µM and 27.3 µM

NCc1cccnc1
inactive: [1] | [2] | [3] | [5] | [6]

CC(C)C(=O)OCC(C)(C)C(OC(=O)C(C)C)C(C)C (stereo not given)
inactive and 27.3 µM (active): [5]
not listed: [8] | [9] | [10]
inactive: all other assays above

C1=Cc2cccc3cccc1c23
inactive: [1] | [2] | [3] | [4] | [6]

O=P(O)(O)CCCl
inactive: [1] | [2] | [3] | [4] | [5] | [6]

Cc1ccc2c(c1N)C(=O)c1ccccc1C2=O
active: [2] 27 µM | [3] 30.3 µM
6.04 µM (active) and inactive: [5]
inactive: [1] | [7] | [6]

Cc1cc(Cl)ccc1OCCCC(=O)O
inactive: [1] | [2] | [3] | [8] | [4] | [6]

CCCCOCCOP(=O)(OCCOCCCC)OCCOCCCC
inactive: [1] | [7] | [2] | [5] | [6]
active: [3] 24.4 µM

N#Cc1cc(Br)c(O)c(Br)c1
not listed: [7] | [9] | [10]
inactive: all other assays above

C=CC(=O)OCCO
inactive: [1] | [7] | [2] | [3] | [4] | [6]

CCC(CC)Nc1c([N+](=O)[O-])cc(C)c(C)c1[N+](=O)[O-]
inactive: [1] | [10] | [2] | [4] | [6]
active: [3] 61.1 µM

COc1ccc(C=O)cc1
inactive: [1] | [2] | [3] | [4] | [5] | [6]

CCN(CC)N=O
inactive: [1] | [2] | [3] | [4] | [6]

O=Cc1ccco1
inactive: [1] | [2] | [3] | [6]

Nc1ccc(Cl)c(Cl)c1
inactive: [1] | [7] | [2] | [3] | [4] | [6]

Clc1nc(Cl)nc(Cl)n1
inactive: [1] | [2] | [3] | [4] | [5]

CCCCCc1cc(O)cc(O)c1
inactive: [1] | [2] | [3] | [4] | [6]

C=CCN(CC=C)C(=O)C(Cl)Cl
inactive: [1] | [7] | [2] | [3] | [4] | [6]
